{"source": "PubChem BioAssay AID1224861", "about": "(National Center for Advancing Translational Sciences (NCATS), 2016)", "note": "Records with an inconclusive call do not appear. Active and inactive are the calls of the source. Calls follow the shape of the dose curve; as a rule, active = well fitted cell-killing curve with a large enough effect; inconclusive = small, poorly fitted or top-dose-only effect, or effect the other way; inactive = flat fitted curve, though single readings scatter."}
{"experiment": "Compound cytotoxicity measured by an ATP content assay as a counter-screen for lead compounds in human astrocytes", "conditions": "human astrocytes viability, ATP luminescence; series mostly up to 46.1 µM; activity change, negative = cytotoxicity: at the top concentration", "outline": "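Cytotoxicity expressed as percent inhibition of cell viability from ATP-dependent luminescence, read after 10 min at room temperature with 1:1 kit reagent. Compound exposure times matched the primary screens, e.g. 6, 24 or 72 h, in cultured human astrocytes.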"}
{"smiles": "Nc1cc(C(F)(F)F)ccc1S", "activity change, negative = cytotoxicity": "-10.8% (inactive)"}
{"smiles": "O=C(Nc1ccc(C(=O)O)c(O)c1)c1ccccc1", "activity change, negative = cytotoxicity": "10% (inactive)"}
{"smiles": "O=C1c2ccccc2C(=O)c2c1ccc(O)c2O", "activity change, negative = cytotoxicity": "-2.34% (inactive)"}
{"smiles": "Cc1cccc(/C=C/c2ccccc2)n1", "activity change, negative = cytotoxicity": "-12.8% (inactive)"}
{"smiles": "CN(C)c1cc(NC(=O)CNC(C)(C)C)c(O)c2c1C[C@@H]1C[C@H]3[C@H](N(C)C)C(=O)C(C(N)=O)=C(O)[C@@]3(O)C(=O)C1=C2O", "activity change, negative = cytotoxicity": "-1.32% (inactive)"}
{"smiles": "COc1ccc(-c2cc(=S)ss2)cc1", "activity change, negative = cytotoxicity": "-17.3% (inactive)"}
{"smiles": "CN1CCN(c2cc3c(nn2)Oc2ccccc2N3C)CC1", "activity change, negative = cytotoxicity": "9.89% [at 23.8 µM] (inactive)"}
{"smiles": "COCCn1c2c([n+](Cc3cnccn3)c1C)C(=O)c1ccccc1C2=O", "Potency": "0.138 µM (active)"}
{"smiles": "CC(O)=C(C#N)C(=O)Nc1ccc(C(F)(F)F)cc1", "Potency": "6.9 µM (active)"}
{"smiles": "C[C@@H]1CCN(C(=O)CC#N)C[C@H]1N(C)c1ncnc2[nH]ccc12", "activity change, negative = cytotoxicity": "0.0793% (inactive)"}
{"smiles": "N#C/C(=C\\c1ccc(O)c(O)c1)C(=O)Nc1ccccc1", "activity change, negative = cytotoxicity": "-1.6% (inactive)"}
{"smiles": "COc1ccc(-c2cc(=O)c3c(O)cc(O)cc3o2)cc1O", "activity change, negative = cytotoxicity": "5.46% (inactive)"}
{"smiles": "CN(C)c1ccc(C(=C2C=CC(=[N+](C)C)C=C2)c2ccccc2)cc1", "activity change, negative = cytotoxicity": "-28.5% (inactive)"}
{"smiles": "CC(C)c1ccc2oc3nc(N)c(C(=O)O)cc3c(=O)c2c1", "Potency": "2.75 µM (active)"}
{"smiles": "Nc1ccc(O)c(C(=O)O)c1", "activity change, negative = cytotoxicity": "-2.4% (inactive)"}
{"smiles": "O=C(C=CC=Cc1ccc2c(c1)OCO2)N1CCCCC1", "activity change, negative = cytotoxicity": "-18.9% (inactive)"}
{"smiles": "CCC(C(=O)O)c1ccc(N2Cc3ccccc3C2=O)cc1", "note": "(configuration not stated)", "activity change, negative = cytotoxicity": "-15.4% (inactive)"}
{"smiles": "NC(=O)c1cccc2[nH]c(-c3ccc([C@H]4CCCN4)cc3F)nc12", "Potency": "5.48 µM (active)"}
{"smiles": "CCN1CCC(n2cc(CNc3cc(Cl)c4ncc(C#N)c(Nc5ccc(F)c(Cl)c5)c4c3)nn2)CC1", "activity change, negative = cytotoxicity": "-4.32% (inactive)"}
{"smiles": "CO[C@H]1C(=O)[C@]2(C)[C@@H](OC)C[C@H]3OC[C@@]3(OC(C)=O)[C@H]2[C@H](OC(=O)c2ccccc2)[C@]2(O)C[C@H](OC(=O)[C@H](O)[C@@H](NC(=O)OC(C)(C)C)c3ccccc3)C(C)=C1C2(C)C", "activity change, negative = cytotoxicity": "-18.2% (inactive)"}
{"smiles": "O=C1C[C@@H](c2ccc(O)cc2)Oc2cc(O)cc(O)c21", "activity change, negative = cytotoxicity": "3.17% (inactive)"}
{"smiles": "Cc1c(N)c(=O)n(-c2ccccc2)n1C", "activity change, negative = cytotoxicity": "-1.57% (inactive)"}
{"smiles": "Oc1cc(O)cc(/C=C/c2ccc(O)c(O)c2)c1", "Potency": "8.69 µM (active)"}
{"smiles": "CN(C)c1ccc2cc(C(=O)N[C@@H](CCCN=C(N)CCl)C(=O)NCc3ccccc3)ccc2c1", "activity change, negative = cytotoxicity": "16.8% (inactive)"}
{"smiles": "N#CC1(c2ccc(NC(=O)c3cccnc3NCc3ccncc3)cc2)CCCC1", "activity change, negative = cytotoxicity": "-18.6% (inactive)"}
{"smiles": "COc1cc2nc(-c3ccc(N4CCN(C)CC4)cc3)nc(NCCN3CCOCC3)c2cc1OC", "activity change, negative = cytotoxicity": "-8.43% (inactive)"}
{"smiles": "CNC1[C@H](O)C(O[C@@H]2C(O)C(O[C@H]3O[C@H]([C@@H](C)NC)CC[C@H]3N)[C@@H](N)C[C@H]2N)OC[C@]1(C)O", "note": "(some centres not stated)", "activity change, negative = cytotoxicity": "12.8% (inactive)"}
{"smiles": "OCc1ccc(-c2ccc(-c3ccc(CO)s3)o2)s1", "Potency": "21.8 µM (active)"}
{"smiles": "CS(=O)(=O)c1ccc(-c2cn3ccccc3n2)cc1", "Potency": "8.69 µM (active)"}
{"smiles": "CC(C(=O)O)c1ccc(-c2ccccc2)c(F)c1", "note": "(configuration not stated)", "activity change, negative = cytotoxicity": "18.4% (inactive)"}
{"smiles": "Cc1csc(NC(=O)c2sc3nc4c(c(C(F)(F)F)c3c2N)CCC4)n1", "Potency": "3.46 µM (active)"}
{"smiles": "CC(C)(C)OC(=O)CN(Cc1ccc(Cl)cc1)Cc1ccc([N+](=O)[O-])s1", "activity change, negative = cytotoxicity": "-18.4% [at 88.3 µM] (inactive)"}
{"smiles": "CC(C)(C)COc1ccc(-n2cc(C(=O)O)cn2)cc1C#N", "activity change, negative = cytotoxicity": "-0.262% [at 88.3 µM] (inactive)"}
{"smiles": "CCCCCCOc1ccccc1C(N)=O", "activity change, negative = cytotoxicity": "15.9% (inactive)"}
{"smiles": "CC1(C)OC2=C(C(=O)c3ccccc3C2=O)[C@H](NCc2ccccc2)[C@H]1O", "Potency": "8.91 µM (active)"}
{"smiles": "O=C(Nc1cc2cc[nH]c2cn1)c1ccccc1", "Potency": "0.489 µM (active)"}
{"smiles": "COc1cc2nc(N3CCN(C(=O)C4CCCO4)CC3)nc(N)c2cc1OC", "note": "(configuration not stated)", "activity change, negative = cytotoxicity": "10.5% (inactive)"}
